From PubChem BioAssay
GIRK2 act = GIRK2 channel activators by thallium flux. activation (% efficacy), % for hits at 37.5 µM. P48051. AID 1259324. 34,000 tested, under 10 active. HEK293 GIRK2/NPY4 cells, thallium flux fluorescence;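 active = primary screen hit, no activity in plain HEK293 cells, and in GIRK2-only cells above 5% efficacy rising with concentration; inactive = the rest, including fluorescent compounds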;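 note: efficacy is normalized control-subtracted fluorescence 15 s after thallium addition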
Target sequence (P48051 whole entry, looked up): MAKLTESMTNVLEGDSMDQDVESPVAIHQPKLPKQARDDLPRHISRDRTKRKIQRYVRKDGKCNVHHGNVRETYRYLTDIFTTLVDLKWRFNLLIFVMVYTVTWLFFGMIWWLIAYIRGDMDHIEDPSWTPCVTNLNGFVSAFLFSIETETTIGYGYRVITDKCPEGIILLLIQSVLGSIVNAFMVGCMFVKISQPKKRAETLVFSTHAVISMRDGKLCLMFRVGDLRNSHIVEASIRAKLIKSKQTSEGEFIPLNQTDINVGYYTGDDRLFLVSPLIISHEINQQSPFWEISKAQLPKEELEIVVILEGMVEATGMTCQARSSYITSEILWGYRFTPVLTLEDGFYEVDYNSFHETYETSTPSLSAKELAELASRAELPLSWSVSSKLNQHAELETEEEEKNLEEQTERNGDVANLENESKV
GluA2 TARP mod = GluA2-stargazin AMPA receptor complex modulation | O88602+P19491 | HEK293 GluA2+stargazin, membrane potential dye (FDSS), glutamate EC50; hits were called plate by plate, in both directions | calls only at 30 µM | 40,000 compounds, 3.5% hits | AID 1259245;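 active = any of four per-well response measures lying three or more SD from its plate-wide compound average, in either direction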
* marks the source's active call; other numbers are inactive results; i = inactive; · = no result given; + = active, no number. Shown is part of a subset that was picked to be rich in hits.

SMILES	GIRK2 act	GluA2 TARP mod
COc1ccc(NC(=O)CSc2ccc(NC(=O)c3ccco3)nn2)cc1OC	i	+
NC(=O)CSc1nc(-c2ccccc2)c(NC(=O)CC2CCCC2)s1	i	+
NS(=O)(=O)c1ccc(CCN2CC(=O)N(c3ccccc3)C3CS(=O)(=O)CC32)cc1 (configuration not stated)	i	i
COC(=O)CCc1c(C)nc2c(c(-c3ccccc3)nn2C2CCS(=O)(=O)C2)c1C (configuration not stated)	i	·
COc1ccc(-n2nnnc2SC(C)C(=O)Nc2nccs2)cc1 (configuration not stated)	·	+
Cc1ccc(OCC(O)Cn2c(N3CCCC3)nc3c2c(=O)n(C)c(=O)n3C)cc1C (configuration not stated)	·	i
CN(C(=O)Cn1cnc2c(-c3ccccc3)csc2c1=O)c1ccc(F)cc1	i	i
CS(=O)(=O)N1CCC(C(=O)Nc2ccccc2NC(=O)c2cccs2)CC1	i	·
O=C(c1ccc2c(c1)OCO2)N1CCN(c2ccc(-c3ccncc3)nn2)CC1	i	i
CSCCC(C)(O)CNC(=O)c1cc2ccccc2o1 (configuration not stated)	i	+
O=C(Nc1nnc(-c2ccc(Br)s2)o1)c1cc(Cl)ccc1Cl	i	+
O=C(Nc1ccc2c(c1)CN(C(=O)c1cccs1)CC2)c1cnccn1	i	+
Cc1nc(C)c(C(=O)N2CCN(c3ccc4nnc(-c5ccco5)n4n3)CC2)s1	i	i
COc1ccc(-c2ccc(=O)n(CCNC(=O)c3ccc(S(=O)(=O)N4CCCCC4)cc3)n2)cc1	·	+
COc1ccc(Nc2cc(C)nc(-n3cc([N+](=O)[O-])cn3)n2)cc1	i	i
CN(C)C(CNC(=O)C(=O)Nc1ccc([N+](=O)[O-])cc1)c1ccc(F)cc1 (configuration not stated)	i	i
CC(=O)c1ccc(S(=O)(=O)NCCOc2ccc(-c3ccc(F)cc3)nn2)cc1	i	i
CC(C)N1CCc2c(sc(NC(=O)c3ccn(C)n3)c2C(N)=O)C1	i	i
Cc1nnsc1C(=O)Nc1cc(-c2ccco2)nn1CCO	i	i
COc1cc(C(=O)NCCN2CCN(c3ccccc3F)CC2)cc(OC)c1OC	i	i
O=C(NCC1CCN(Cc2cccs2)CC1)C(=O)NC1CCCC1	i	i
O=C(Cn1c(=O)oc2ccccc21)NCC1CCN(C(=O)/C=C/c2ccco2)CC1	i	i
Cc1ccc(C)c(Cn2c(=O)c3c(nc4oc(-c5ccc(F)cc5)cn43)n(C)c2=O)c1	·	i
O=C(NCC(O)(c1cccs1)C1CC1)c1ccc2nsnc2c1 (configuration not stated)	i	i
O=C(Nc1cccc(Cl)c1)Nc1cccc(-c2cnc3n2CCC3)c1	i	i
SMILES	GIRK2 act	GluA2 TARP mod
CCOc1cc(C(=O)Nc2ccc3ncsc3c2)cc(OCC)c1OCC	i	i
CCOC(=O)c1sc(NC(=O)CCCS(=O)(=O)c2ccccc2)cc1C	i	i
COc1ccc(S(=O)(=O)CC(=O)Nc2nc3ccc([N+](=O)[O-])cc3s2)cc1	i	i
CCOc1ccc2cc(S(=O)(=O)N3CCCCCC3)ccc2c1	·	i
Cc1cc(C)c(C)c(Cn2c(CCCO)nc3ccccc32)c1C	i	+
O=C(N1CCC(Cn2cccn2)CC1)C1(c2ccc(Cl)cc2)CCCC1	i	+
COc1ccc(S(=O)(=O)NCC2CCN(C3CCCC3)CC2)cc1OC	i	i
CCCCn1c(SCc2nc(-c3ccc(Cl)cc3)no2)nc2ccsc2c1=O	i	+
COCCn1c(N)c(S(=O)(=O)c2cccc(Cl)c2)c2nc3ccccc3nc21	i	+
COc1cccc(C(=O)Nc2nnc(-c3cc(C)nn3C)o2)c1OC	i	·
Cc1cc(C)c2c(n1)nn1c(NCCC3=CCCCC3)cc(C)nc21	i	i
CN(C1CCCC1)S(=O)(=O)c1ccc(C(=O)Nc2nc3ccccc3s2)cc1	·	i
Cc1ccc(-c2ccc(=O)n(CCCNS(=O)(=O)c3c(C)cc(C)cc3C)n2)cc1	i	+
O=C(CCSc1ccccc1)NCC(O)c1ccsc1 (configuration not stated)	i	i
COc1ccc(CCNC(=O)CC2CCCCN2S(=O)(=O)c2ccc(Cl)cc2)cc1 (configuration not stated)	·	+
CC(=O)c1ccc(N2CCN(C(=O)c3ccc(Cn4c(=O)[nH]c5ccccc5c4=O)cc3)CC2)cc1	i	i
CN(C)CCN(C(=O)c1ccn(C)n1)c1nc2ccc(Cl)cc2s1	i	+
COCC(C)(O)CNC(=O)c1cccn(C)c1=O (configuration not stated)	i	+
CN(C)c1ccc(-c2noc(-c3cc4ccc(O)cc4oc3=O)n2)cc1	i	+
COc1cc([N+](=O)[O-])ccc1NC(=O)c1ccc(=O)n(Cc2cccc(C(F)(F)F)c2)c1	i	i
CCOc1ccc(C2=NN3C(C2)c2ccccc2OC3c2cccnc2)cc1 (configuration not stated)	i	i
